Assay results from PubChem BioAssay (NCATS).
Records with an inconclusive call do not appear. A number with no mark means an inactive call. Calls come from the whole dose curve; as a rule, active = well fitted cell-killing curve with a large enough effect; inconclusive = small, poorly fitted or top-dose-only effect, or effect the other way; inactive = flat fitted curve, though single readings scatter. Where a SMILES comes first, the peptide text is derived from it. [ ]: non-standard residue; d: D form. ξ: configuration not given here. ξPhe(βξ-Me) = CC(c1ccccc1)C(N)C(=O)O; GABA = NCCCC(=O)O

tested on: C33A; test: Primary qHTS to identify gynecologic anti-cancer compounds using libraries of approved drugs and bioactive compounds (AID 1345084); settings: Gynecologic cancer cell panel viability, ATPlite luminescence, 48 h; series mostly up to 57.5 µM; activity change, negative = cytotoxicity: at the top concentration; note: nearly all actives have a fitted effect of over 55% in size
How it was run: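 Measured: luminescence after ATPlite addition (15 min, RT). Exposure: 48 h, 37 C, 5% CO2.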
% is set by controls: 0 for no effect and ±100 for the full control effect.

Structure (SMILES)	activity change, negative = cytotoxicity
CC(C)C(=O)O[C@@H]1[C@@H](O)[C@@H](O[C@H]2O[C@H](CO)[C@@H](O)[C@H](O)[C@H]2O)O[C@H](CO)[C@H]1O	-1.4% [at 25.3 µM]
C=C(C(=O)O)[C@@H]1CC=C2CCC[C@H](C)[C@@]2(C)C1	-0.826%
CC1(C)CC[C@]2(C(=O)O)CC[C@]3(C)C(=CCC4[C@@]5(C)CCC(O[C@@H]6OC[C@H](O)[C@H](O)[C@H]6O[C@@H]6O[C@H](CO)[C@@H](O)[C@H](O)[C@H]6O)[C@@](C)(CO)C5CC[C@]43C)[C@@H]2C1 (some centres not stated)	-2.56% [at 25.3 µM]
CNc1nc(Nc2cnn([C@H]3CCN(C4COC4)C[C@@H]3F)c2Cl)ncc1C(F)(F)F	4.87%
CCCCNC(=O)[C@@H]1Cc2ccccc2N1C(=O)[C@@H](N)CC	8.19%
Cc1coc2c1CC1OC1(C)CCC1OC1(C)C2 (configuration not stated)	1.08%
COC(=O)C1C(CC(C)=O)C=CC(O)C12Oc1cc(C)cc(O)c1C2=O (configuration not stated)	3.57% [at 38.5 µM]
CCOC(=O)[C@H]1O[C@@H]1C(=O)N[C@@H](CC(C)C)C(=O)NCCC(C)C	11%
C=C1CCC2C(C)(C)C(O)CCC2(C)C1CCC(C)CCOC(=O)CCC(=O)O (configuration not stated)	7.2% [at 25.3 µM]
CC1CCC2(C(=O)OC3OC(CO)C(O)C(O)C3O)CCC3(C(=O)O)C(=CCC4C5(C)CCC(OC6OC(C)C(O)C(O)C6O)C(C)(C)C5CCC43C)C2C1C (configuration not stated)	-3.3% [at 25.3 µM]
COC1CC(=O)C23C(=O)NC(CC(C)C)C2C(C)C(C)=CC3/C=C(\C)CCC1O (configuration not stated)	-28.4% [at 25.3 µM]
C[C@@H]1O[C@@H](O[C@H]2[C@H](OC(=O)[C@]34CCC(C)(C)C[C@H]3C3=CCC5[C@@]6(C)C[C@H](O)[C@H](O[C@@H]7O[C@H](CO[C@@H]8OC[C@H](O)[C@H](O)[C@H]8O)[C@@H](O)[C@H](O)[C@H]7O)C(C)(C)C6CC[C@@]5(C)[C@]3(C)C[C@H]4O)OC[C@@H](O)[C@@H]2O)[C@H](O)[C@H](O[C@@H]2OC[C@](O)(CO)[C@H]2O)[C@H]1O[C@@H]1OC[C@H](O)[C@H](O[C@@H]2OC[C@@H](O)[C@H](O)[C@H]2O)[C@H]1O (some centres not stated)	-0.101% [at 6.55 µM]
COc1cc(C)c(C(=O)O[C@H]2[C@@H](O)[C@H](n3ccc(=O)[nH]c3=O)O[C@@H]2CO)c(OC)c1	0.514% [at 25.3 µM]
CC(C)CC1NC(=O)C(C(C)c2ccccc2)NC(=O)C(C(C)C)NC(=O)C(C)NC(=O)CCCNC(=O)C(Cc2c[nH]c3ccccc23)NC(=O)C(C)NC1=O (stereo not drawn) (cyclo([GABA]AV[ξPhe(βξ-Me)]LAW); configuration not given here)	0.0078% [at 25.3 µM]
CC(C)Nc1cc(-c2c[nH]c(C(=O)N[C@H](CO)c3cccc(Cl)c3)c2)c(Cl)cn1	-7.76%
COc1cc(N2CCC(O)CC2)ccc1Nc1cc(Nc2ccccc2S(=O)(=O)C(C)C)c2cc[nH]c2n1	-2.29% [at 38.5 µM]
O=C(O)C[C@@H](NC(=O)c1cc(-c2ccc(-c3ccncc3)cc2)cs1)c1ccccc1	-1.07%
OC[C@H]1O[C@@H](n2cnc3c2NC=NC[C@H]3O)C[C@@H]1O	9.87%
CC1(C)C[C@H]2C3=CCC4[C@@]5(C)CC[C@H](O[C@H]6O[C@H](C(=O)O)[C@@H](O)[C@H](O)[C@H]6O[C@H]6O[C@H](CO)[C@@H](O)[C@H](O)[C@H]6O[C@@H]6O[C@H](CO)[C@@H](O)[C@H](O)[C@H]6O)[C@](C)(CO)C5CC[C@@]4(C)[C@]3(C)CC[C@@]2(C)[C@H](O[C@@H]2OC[C@H](O)[C@H](OC3O[C@H](CO)[C@@H](O)[C@H](O)[C@H]3O)[C@H]2O)[C@@H]1O (some centres not stated)	3.46% [at 6.55 µM]
C[C@@H]1O[C@@H](O[C@H]2[C@H](OC(=O)[C@]34CCC(C)(C)C[C@H]3C3=CCC5[C@@]6(C)C[C@H](O)[C@H](O[C@@H]7O[C@H](CO)[C@@H](O[C@@H]8O[C@H](CO)[C@@H](O)[C@H](O)[C@H]8O)[C@H](O)[C@H]7O)[C@@](C)(CO)C6[C@H](O)C[C@@]5(C)[C@]3(C)C[C@H]4O)OC[C@H](O)[C@@H]2O)[C@H](O)[C@H](O)[C@H]1O[C@@H]1OC[C@@H](O)[C@H](O[C@@H]2OC[C@](O)(CO)[C@H]2O)[C@H]1O (some centres not stated)	12.9% [at 6.55 µM]
Nc1ccn([C@@H]2C(F)=C(CO)[C@@H](O)[C@H]2O)c(=O)n1	-24.4%
C[C@@H]1O[C@@H](OC[C@H]2O[C@@H](OCC3CCC4CC3C4(C)C)[C@H](O)[C@@H](O)[C@@H]2O)[C@H](O)[C@H](O)[C@H]1O (some centres not stated)	4.87% [at 25.3 µM]
